Results as given in PubChem BioAssay AID1159580 (chemical genetic matrix, 2015).
Values joined by “and” are separate entries in the source; they are usually repeats but may differ in a detail not shown here. Equal values may be shown once. Screen size: about 5,500 compounds; about 2,000 (36%) were called active. Not shown: some 18% with an inconclusive outcome. Cut-off read from the data, not from the text of the source: active = normalized growth mostly below about 0.91 (no sharp cut-off); inconclusive = no clear call, values can overlap the other calls; inactive = mostly above about 0.92. The list shows a part of the results.

Assay: chemical genetic growth profiling, strain panel (AID 1159580);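 note: tested at 20 µM; growth read once vehicle control cultures reached saturation at 30 °C; 1 = growth at the plate median or of vehicle wells; lower values mean less growth of the strain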
Conditions: S. cerevisiae deletion strains, growth OD

Measured: normalized growth

Oc1cc2c(cc1O)C1c3ccc(O)c(O)c3OCC1(O)C2 (centres undefined)
inactive: locus YAL021C, strain ccr4, stronger effect = lower value 1 | locus YAL030W, strain snc1, stronger effect = lower value 1.01 | locus YBL061C, strain skt5, stronger effect = lower value 0.993 | locus YBR009C, strain hhf1, stronger effect = lower value 1 | locus YBR021W, strain FUR4, stronger effect = lower value 1.01 | locus YBR023C, strain chs3, stronger effect = lower value 0.995 | locus YBR171W, strain sec66, stronger effect = lower value 1.01 | locus YBR229C, strain ROT2, stronger effect = lower value 1 | locus YBR231C, strain swc5, stronger effect = lower value 0.956 | locus YBR279W, strain paf1, stronger effect = lower value 0.984 | locus YCL011C, strain gbp2, stronger effect = lower value 1.01 | locus YCL016C, strain dcc1, stronger effect = lower value 1 | locus YCL029C, strain bik1, stronger effect = lower value 0.997 | locus YCL069W, strain vba3, stronger effect = lower value 1.02 | locus YCR088W, strain abp1, stronger effect = lower value 1.02 | locus YDL005C, strain med2, stronger effect = lower value 1 | locus YDL035C, strain GPR1, stronger effect = lower value 0.973 | locus YDL040C, strain nat1, stronger effect = lower value 1.04 | locus YDL074C, strain BRE1, stronger effect = lower value 0.852 | locus YDL101C, strain DUN1, stronger effect = lower value 0.908 | locus YDL185W, strain tfp1, stronger effect = lower value 0.961 | locus YDL192W, strain arf1, stronger effect = lower value 0.997 | locus YDR001C, strain nth1, stronger effect = lower value 1.02 | locus YDR069C, strain doa4, stronger effect = lower value 0.936 | locus YDR101C, strain arx1, stronger effect = lower value 1.07 | locus YDR137W, strain rgp1, stronger effect = lower value 1.05 | locus YDR159W, strain sac3, stronger effect = lower value 1.03 | locus YDR195W, strain ref2 1.02 | locus YDR297W, strain sur2, stronger effect = lower value 1.01 | locus YDR318W, strain mcm21, stronger effect = lower value 0.99 | locus YDR334W, strain swr1, stronger effect = lower value 0.991 | locus YDR335W, strain msn5, stronger effect = lower value 0.996 | locus YDR388W, stronger effect = lower value 0.998 | locus YDR392W, strain spt3, stronger effect = lower value 0.991 | locus YDR502C, strain sam2, stronger effect = lower value 1.01 | locus YEL003W, strain gim4, stronger effect = lower value 1.01 | locus YEL037C, strain rad23, stronger effect = lower value 1.02 | locus YEL061C, strain CIN8 (second series), stronger effect = lower value 1.02 | locus YEL061C, strain CIN8, stronger effect = lower value 0.964 | locus YER015W, strain faa2, stronger effect = lower value 0.983 | locus YER016W, strain bim1, stronger effect = lower value 1.02 | locus YER110C, stronger effect = lower value 0.999 | locus YER111C, strain swi4, stronger effect = lower value 0.961 | locus YER155C, strain BEM2 (second series), stronger effect = lower value 1.02 | locus YER155C, strain BEM2, stronger effect = lower value 1.02 | locus YER167W, strain BCK2, stronger effect = lower value 1.04 | locus YFR010W, strain ubp6, stronger effect = lower value 0.983 | locus YGL078C, strain dbp3, stronger effect = lower value 0.972 | locus YGL086W, strain mad1, stronger effect = lower value 0.966 | locus YGL173C, strain kem1, stronger effect = lower value 0.985 | locus YGL227W, strain vid30, stronger effect = lower value 1.01 | locus YGL240W, strain doc1, stronger effect = lower value 1.04 | locus YGL248W, strain PDE1, stronger effect = lower value 0.893 | locus YGL253W, strain hxk2, stronger effect = lower value 1.01 | locus YGR078C, strain PAC10, stronger effect = lower value 0.916 | locus YGR135W, strain pre9, stronger effect = lower value 0.946 | locus YGR252W, strain gcn5, stronger effect = lower value 0.992 | locus YHR013C, strain ard1, stronger effect = lower value 0.987 | locus YHR027C, strain rpn1, stronger effect = lower value 0.98 | locus YHR030C, strain SLT2, stronger effect = lower value 1 | locus YHR079C, strain IRE1 (second series), stronger effect = lower value 1.01 | locus YHR079C, strain IRE1, stronger effect = lower value 1.01 | locus YHR094C, strain hxt1, stronger effect = lower value 1.01 | locus YHR142W, strain chs7, stronger effect = lower value 0.99 | locus YHR200W, strain rpn10, stronger effect = lower value 0.976 | locus YIL066C, strain RNR3, stronger effect = lower value 0.939 | locus YIL073C, strain SPO22, stronger effect = lower value 0.683 | locus YIL125W, strain kgd1, stronger effect = lower value 1 | locus YIR030C, strain dcg1, stronger effect = lower value 1.01 | locus YJL092W, strain hpr5, stronger effect = lower value 1.02 | locus YJL095W, strain BCK1 (second series), stronger effect = lower value 1.01 | locus YJL095W, strain BCK1, stronger effect = lower value 0.811 and 0.994 | locus YJL115W, strain asf1, stronger effect = lower value 1 | locus YJL129C, strain trk1, stronger effect = lower value 1.07 | locus YJL134W, strain LCB3, stronger effect = lower value 0.992 | locus YJL154C, strain vps35, stronger effect = lower value 1.02 | locus YJL164C, strain tpk1, stronger effect = lower value 0.991 | locus YJL166W, strain qcr8, stronger effect = lower value 0.991 | locus YJL168C, strain set2, stronger effect = lower value 0.984 | locus YJR043C, strain POL32, stronger effect = lower value 0.95 | locus YJR066W, strain TOR1, stronger effect = lower value 0.913 | locus YKL009W, strain mrt4, stronger effect = lower value 1.06 | locus YKL068W, stronger effect = lower value 0.983 | locus YKL085W, strain MDH1 (second series), stronger effect = lower value 0.977 | locus YKL085W, strain MDH1, stronger effect = lower value 0.977 | locus YKL160W, strain elf1, stronger effect = lower value 0.983 | locus YKR001C, strain vps1, stronger effect = lower value 1.03 | locus YKR026C, strain gcn3, stronger effect = lower value 1.01 | locus YKR091W, strain srl3, stronger effect = lower value 1.02 | locus YLL001W, strain dnm1, stronger effect = lower value 1.01 | locus YLL026W, stronger effect = lower value 1.01 | locus YLL041C, strain sdh2, stronger effect = lower value 1.03 | locus YLR027C, strain aat2, stronger effect = lower value 0.984 | locus YLR039C, strain RIC1, stronger effect = lower value 0.916 | locus YLR058C, strain SHM2, stronger effect = lower value 0.916 | locus YLR102C, strain apc9, stronger effect = lower value 0.998 | locus YLR113W, strain HOG1, stronger effect = lower value 1.07 | locus YLR221C, strain rsa3, stronger effect = lower value 0.986 | locus YLR258W, strain gsy2, stronger effect = lower value 1.02 | locus YLR262C, strain YPT6 (second series), stronger effect = lower value 0.979 | locus YLR268W, strain sec22, stronger effect = lower value 1.04 | locus YLR320W, strain mms22, stronger effect = lower value 0.999 | locus YLR330W, strain CHS5, stronger effect = lower value 0.974 | locus YLR342W, strain FKS1, stronger effect = lower value 0.979 | locus YLR357W, strain rsc2, stronger effect = lower value 0.907 | locus YLR370C, strain arc18, stronger effect = lower value 0.987 | locus YLR371W, strain rom2, stronger effect = lower value 0.932 | locus YLR384C, strain iki3, stronger effect = lower value 1 | locus YLR418C, strain cdc73, stronger effect = lower value 0.963 | locus YML032C, strain rad52, stronger effect = lower value 1.07 | locus YML120C, strain ndi1, stronger effect = lower value 1.04 | locus YML124C, strain tub3, stronger effect = lower value 1.02 | locus YMR078C, strain ctf18, stronger effect = lower value 1.01 | locus YMR125W, strain sto1, stronger effect = lower value 1.05 | locus YMR129W, stronger effect = lower value 1.03 | locus YMR205C, strain PFK2, stronger effect = lower value 1.02 | locus YMR223W, strain ubp8, stronger effect = lower value 0.977 | locus YMR231W, strain pep5, stronger effect = lower value 0.995 | locus YMR307W, strain GAS1, stronger effect = lower value 0.784 | locus YNL067W, strain RPL9B, stronger effect = lower value 0.931 | locus YNL071W, strain lat1, stronger effect = lower value 1.01 | locus YNL153C, strain GIM3, stronger effect = lower value 0.908 | locus YNL183C, strain NPR1, stronger effect = lower value 0.907 | locus YNL209W, strain ssb2, stronger effect = lower value 0.958 | locus YNL233W, strain BNI4, stronger effect = lower value 0.911 | locus YNL248C, strain rpa49, stronger effect = lower value 0.995 | locus YNL250W, strain rad50, stronger effect = lower value 0.952 | locus YNL271C, strain bni1, stronger effect = lower value 0.988 | locus YNL298W, strain CLA4, stronger effect = lower value 0.991 | locus YNL307C, strain MCK1, stronger effect = lower value 0.996 | locus YNL322C, strain KRE1 (second series), stronger effect = lower value 1.01 | locus YNR049C, strain mso1, stronger effect = lower value 1.02 | locus YNR052C, strain pop2, stronger effect = lower value 0.954 | locus YOL006C, strain TOP1, stronger effect = lower value 0.585 | locus YOL012C, strain htz1 0.422 | locus YOL147C, strain pex11, stronger effect = lower value 1.01 | locus YOR001W, strain rrp6, stronger effect = lower value 0.991 | locus YOR061W, strain CKA2, stronger effect = lower value 0.945 | locus YOR069W, strain VPS5, stronger effect = lower value 0.953 | locus YOR070C, strain gyp1, stronger effect = lower value 0.965 | locus YOR080W, strain dia2, stronger effect = lower value 1.01 | locus YOR083W, strain WHI5, stronger effect = lower value 0.971 | locus YOR106W, strain vam3, stronger effect = lower value 0.985 | locus YOR136W, strain idh2, stronger effect = lower value 1.02 | locus YOR144C, strain elg1, stronger effect = lower value 1.01 | locus YOR184W, strain ser1, stronger effect = lower value 1.09 | locus YOR231W, strain MKK1, stronger effect = lower value 1.01 | locus YOR265W, strain rbl2, stronger effect = lower value 1 | locus YOR270C, strain vph1, stronger effect = lower value 1.05 | locus YOR290C, strain snf2, stronger effect = lower value 0.997 | locus YOR316C, strain cot1, stronger effect = lower value 0.996 | locus YPL051W, strain arl3, stronger effect = lower value 0.929 | locus YPL078C, strain atp4, stronger effect = lower value 1.02 | locus YPL106C, strain sse1, stronger effect = lower value 0.957 | locus YPL240C, strain hsp82, stronger effect = lower value 1.02 | locus YPL256C, strain CLN2, stronger effect = lower value 1.02 | locus YPR119W, strain clb2, stronger effect = lower value 1.01 | locus YPR141C, strain kar3, stronger effect = lower value 0.982 | locus YPR163C, strain tif3, stronger effect = lower value 1.01 | locus YPR167C, strain met16, stronger effect = lower value 1.01 | strain wtn01, stronger effect = lower value 1.02
active: locus YDL134C, strain PPH21, stronger effect = lower value 0.832 | locus YDR162C, strain NBP2, stronger effect = lower value 0.821 | locus YHR129C, strain ARP1, stronger effect = lower value 0.912 | locus YJL187C, strain SWE1 (second series), stronger effect = lower value 0.856 | locus YLR342W, strain FKS1 (second series), stronger effect = lower value 0.696 | locus YML016C, strain PPZ1, stronger effect = lower value 0.86 | locus YMR058W, strain fet3, stronger effect = lower value 0.784 | locus YNL322C, strain KRE1, stronger effect = lower value 0.902
